Screening results as filed in PubChem.
BioA inh-1 = inhibitors of Mycobacterium tuberculosis BioA enzyme | AID 602481 | inhibition, % at 9.99 µM | purified M. tuberculosis BioA enzyme, plate reader | 0.096% of 360,000 active; in the data active = inhibition above about 40%; inconclusive = no clear call, values can overlap the other calls
Y pestis TopoI = inhibitors of Yersinia pestis topoisomerase I; Y. pestis Topo-I cleavage product accumulation, plate reader; activity, % at 10 µM; 0.064% of 360,000 active; AID 504884; in the data active = activity above about 50%, passing the limit was not always enough; inconclusive = no clear call, values can overlap the other calls
TcdB GH inh = inhibitors of Clostridioides difficile toxin B glycohydrolase | 0.24% of 350,000 active | inhibition, % at 9.99 µM | AID 652162 | TcdB glycohydrolase enzymatic assay, plate reader | P18177; in the data active = inhibition above about 10%
BioA inh-2 = Mtb BioA enzyme inhibition. max activity, %. 310 tested, under 10 active. shares compounds with BioA inh-1. purified BioA enzyme, plate reader, dose response;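 also: top concentration of the dilution series was 10 µM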
HepG2 cytotox = kills HepG2 cells. shares compounds with BioA inh-1. HepG2 cytotoxicity, plate reader. 310 tested, under 10 active. max activity, %
NIH3T3 tox 5 = kills NIH3T3 cells; shares compounds with BioA inh-1; NIH3T3 cytotoxicity, plate reader; activity change, negative = cytotoxicity, % at 26 µM; 310 tested, under 10 active
Hits are given with their value; i = inactive; ? = inconclusive; nt = no result shown. Shown are actives, neighbours in structure and some others; about 0.32% of the full set was active somewhere. Unless noted, no rule for the calls is given here.

SMILES	BioA inh-1	Y pestis TopoI	TcdB GH inh	BioA inh-2	HepG2 cytotox	NIH3T3 tox 5
O=C(CC(F)(F)F)N1C[C@H]2[C@@H](c3ccccc31)[C@H](CO)N2Cc1cccnc1	i	nt	i	nt	nt	nt
O=C1NC(=O)/C(=C/c2ccccc2Oc2ccc(Cl)cc2)S1	i	i	nt	nt	nt	nt
C/C(=N\NC(=O)CSc1nnc(C)s1)c1ccc(O)cc1	nt	i	i	nt	nt	nt
Clc1ccc(CSc2nnc(-c3cccnc3)o2)cc1	65	i	nt	i	i	i
CCNC(=O)C[C@@H]1CC[C@@H]2[C@H](COC[C@H](O)CN2C(=O)c2ccccn2)O1	i	nt	i	nt	nt	nt
COc1ccccc1CNC(=O)CCCn1nc(C)n2ccnc2c1=O	i	i	i	nt	nt	nt
COC(=O)C[C@@H]1C[C@@H]2c3cc(NC(=O)c4cccnc4)ccc3O[C@@H]2[C@@H](CO)O1	51	nt	i	i	i	i
C[C@@H]1CN([C@H](C)CO)C(=O)Cc2cc(NC(=O)Nc3ccc4c(c3)OCO4)ccc2O[C@H]1CN(C)Cc1ccncc1	i	nt	i	nt	nt	nt
COCC#Cc1cnc2c(c1)C(=O)N([C@@H](C)CO)C[C@H](C)[C@H](CN(C)S(=O)(=O)c1ccccc1)O2	i	nt	i	nt	nt	nt
O=C(Cc1cccnc1)N[C@H]1CC[C@H](CCNS(=O)(=O)c2ccccc2Cl)O[C@@H]1CO	i	nt	i	nt	nt	nt
COc1ccc(NC2CCCN(C(=O)c3ccc(C(C)=O)s3)C2)cc1 (stereo not drawn)	84	i	i	i	i	i
CC(C)C#Cc1cnc2c(c1)C(=O)N([C@H](C)CO)C[C@H](C)[C@@H](CN(C)C(=O)Nc1ccc(F)cc1)O2	i	nt	i	nt	nt	nt
CCc1nc2ccc(Br)cc2c(=O)n1-c1ccccc1C(F)(F)F	60	i	i	i	?	i
C[C@H](O)C#Cc1cnc2c(c1)C(=O)N([C@H](C)CO)C[C@@H](C)[C@H](CN(C)Cc1ccccn1)O2	i	nt	i	nt	nt	nt
CCN1C(=O)CC(N2CCN(c3ccc(C(=O)c4ccncc4)cc3)CC2)C1=O (stereo not drawn)	i	i	nt	nt	nt	nt
O=C(Nc1ccc(F)cc1)NC1CCN(Cc2nnnn2Cc2ccco2)CC1	74	i	nt	i	?	i
Cc1c(NC(=O)c2cc3ccccc3o2)cccc1-n1cnnn1	46	i	i	i	i	i
CCOC(=O)Cn1c2ccccc2c2nc3ccccc3nc21	i	i	nt	nt	nt	nt
O=C(CSc1nc2ccccc2c(=O)n1-c1ccccc1)N1CCN(CCO)CC1	50	i	nt	i	?	i
CC(=O)c1ccc(C(=O)N2CCCC(CO)(Cc3ccccc3C)C2)s1 (stereo not drawn)	54	i	i	i	i	i
COC(=O)[C@@]12CCCCN1[C@H](c1ccc(-c3cccc(Cl)c3)c(OC)c1)[C@@H]1C(=O)N(C)C(=O)[C@@H]12	i	i	i	nt	nt	nt
COc1cc(C(=O)Nc2scc(-c3ccc(C)cc3)c2C(=O)O)cc(OC)c1OC	i	i	i	nt	nt	nt
CCn1c(=O)c(=O)n(CC)c2cc(S(=O)(=O)Nc3cc(C)ccc3C)ccc21	42	i	i	i	i	i
COC(=O)c1c(C(=O)OC)c(-c2ccccc2)n2c1CS(=O)C2 (stereo not drawn)	73	i	nt	i	i	i
COc1ccc(C=C2SC(=S)NC2=O)c(OC)c1OC	nt	i	i	nt	nt	nt
SMILES	BioA inh-1	Y pestis TopoI	TcdB GH inh	BioA inh-2	HepG2 cytotox	NIH3T3 tox 5
O=C(Nc1scc(-c2ccccc2)c1C(=O)O)c1ccccc1Cl	i	i	i	nt	nt	nt
O=C(C[C@@H]1C[C@H]2c3cc(NC(=O)c4cccnc4)ccc3O[C@H]2[C@H](CO)O1)NC1CCCCC1	i	nt	i	nt	nt	nt
O=C(N[C@@H]1CC[C@H](CCn2cc(-c3cccnc3)nn2)O[C@H]1CO)c1ccccc1F	i	nt	i	nt	nt	nt
Cc1cccc(-c2nnc(SCC#N)n2-c2ccccc2)c1	44	i	nt	i	i	i
O=C(C[C@H]1C[C@H]2c3cc(NC(=O)c4cccnc4)ccc3O[C@H]2[C@H](CO)O1)NCCc1ccccc1	i	nt	i	nt	nt	nt
CC(C)NC(=O)N(C)C[C@H]1Oc2ccc(NS(=O)(=O)c3ccc(F)cc3)cc2C(=O)N([C@H](C)CO)C[C@H]1C	i	nt	i	nt	nt	nt
Cc1cc2c(c(=O)n1Cc1cccnc1)C(c1cccs1)C(C#N)=C(N)O2 (stereo not drawn)	64	i	nt	i	i	i
COC(=O)c1c(C(=O)OC)c(-c2ccc(F)cc2)n2c1CS(=O)C2 (stereo not drawn)	60	i	i	i	i	i
C[C@@H]1CCCCO[C@@H](CN(C)C)[C@@H](C)CN([C@@H](C)CO)C(=O)c2cc(NS(=O)(=O)c3cccs3)ccc2O1	i	nt	i	nt	nt	nt
O=C(Nc1ccc(F)c(F)c1)c1ccc(-n2cncn2)c([N+](=O)[O-])c1	79	i	i	i	i	i
